Screens deposited in PubChem BioAssay by National Center for Advancing Translational Sciences (NCATS).
In the library only some 5.8% were active in any assay of this set; here they are far more common.
TRPV1 ag: HTS Assay for Compounds that Act as Agonists of the Vanilloid Receptor 1 | Transient receptor potential cation channel subfamily V member 1 (Homo sapiens), Q8NER1 | TRPV1-expressing cells, Fluo-8 calcium influx, agonist mode | activation, % at 8.33 µM | hit rate 0.19% among 320,000; in the data active means activation above about 80%; inconclusive means between about 30% and that limit
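Fluo-8 calcium influx in TRPV1-expressing cells, kinetic read (ex 480/em 520 nm). Compound added and read 3 min for agonist activity, followed by capsaicin at EC20 final and 2 min further read for enhancement.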
uPA surface inh: qHTS for Inhibitors of Cell Surface uPA Generation; cell surface uPA generation assay, qHTS; Potency, µM (titrated, usually from 38.3 µM), actives largely listed as inhibitors; hit rate 0.31% among 330,000; AID 540303, 2011; active means well fitted inhibition curve with a large enough effect; inconclusive means small, poorly fitted or top-dose-only effect; inactive means no such curve, though single readings can be large or run the other way; tested in mouse RAW 264.7 cells; further: nearly all actives have a fitted effect of over 55% in size
RORg inh: qHTS for inhibitors of ROR gamma transcriptional activity. Nuclear receptor ROR-gamma (Mus musculus), P51450. Drosophila S2 Gal4-RORgamma UAS-luciferase reporter, 20 h. Potency, µM (highest dose often 53.6 µM), actives largely listed as inhibitors. hit rate 5.4% among 310,000; further: nearly all actives have a fitted effect of over 60% in size
Target sequence (P51450 whole entry, looked up, the tested form may be a part): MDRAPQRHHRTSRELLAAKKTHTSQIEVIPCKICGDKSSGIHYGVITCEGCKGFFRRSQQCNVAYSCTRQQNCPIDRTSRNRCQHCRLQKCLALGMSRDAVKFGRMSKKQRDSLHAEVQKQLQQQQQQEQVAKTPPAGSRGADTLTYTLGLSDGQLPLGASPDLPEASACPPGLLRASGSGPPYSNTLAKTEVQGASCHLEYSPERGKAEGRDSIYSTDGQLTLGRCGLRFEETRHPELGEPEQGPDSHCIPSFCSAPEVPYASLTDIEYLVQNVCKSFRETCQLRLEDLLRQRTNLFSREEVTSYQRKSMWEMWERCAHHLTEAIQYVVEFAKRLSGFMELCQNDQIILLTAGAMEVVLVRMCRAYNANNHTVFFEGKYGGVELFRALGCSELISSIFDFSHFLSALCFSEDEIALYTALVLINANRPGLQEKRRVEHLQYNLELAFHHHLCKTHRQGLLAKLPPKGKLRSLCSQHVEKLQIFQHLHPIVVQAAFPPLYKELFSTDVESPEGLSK
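Read-out: Photinus luciferase luminescence; inhibitors lower reporter signal. Insect Schneider cells with Gal4-ROR gamma fusion under metallothionein promoter, UAS reporter; 700 uM final copper sulfate induction, 20 hr, ambient temperature.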
VP16 counter: VP16 counterscreen qHTS for inhibitors of ROR gamma transcriptional activity; Drosophila S2 Gal4-VP16 UAS-luciferase, luminescence, 20 h; hit rate 3.5% among 310,000; Potency, µM (series often up to 53.6 µM), most hits filed as inhibitors;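 further: Gal4-VP16 expression switched on by copper sulfate through the metallothionein promoter; nearly all actives have a fitted effect of over 50% in size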
TRPV1 potentiator: HTS Assay for Compounds that Act as Potentiators of the Vanilloid Receptor 1 | potentiation, % at 8.33 µM | Transient receptor potential cation channel subfamily V member 1 (Homo sapiens), Q8NER1 | hit rate 0.02% among 320,000 | TRPV1-expressing cells, Fluo-8 calcium influx, capsaicin EC20 potentiation; in the data active means potentiation above about 80%; inconclusive means between about 30% and that limit
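Cells expressing TRPV1 were dye-loaded with Fluo-8 and read kinetically: 10 s baseline, 3 min after compound (agonist portion), then 2 min after EC20 capsaicin (allosteric enhancer portion). Calcium-bound dye fluorescence at 480/520 nm.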
Large screens that a line does not name were inactive; ! = a repeat was not active. Unless noted, the call rests on the fitted dose curve; in most records, active means well fitted curve in the direction sought with a large enough effect; inconclusive means small, poorly fitted or top-dose-only effect, or another doubt; inactive means no such curve, though single readings can be large; an effect the other way counts as inactive or inconclusive.

CC(C)C[C@H](NC(=O)c1[nH]cnc1C(=O)N[C@@H](C)c1ccccc1)C(=O)OCc1ccccc1	RORg inh inconclusive, VP16 counter inconclusive
CCC1(C)Cc2nc3[nH]c(=S)n(-c4ccc(C)cc4)c(=O)c3cc2CO1 (stereo not drawn)	RORg inh 1.3µM, VP16 counter 14µM
COc1ccc(N2C(=O)CC(Sc3nnc(-c4ccccc4)o3)C2=O)cc1 (stereo not drawn)	RORg inh 5.62µM, VP16 counter inconclusive
CSc1cc(-c2ccc(Cl)cc2)c(C(=O)NC(C)C)s1	none (no result: TRPV1 ag, TRPV1 potentiator)
COc1ccc([C@]23Cc4cc(C#N)ccc4C(O2)C2=C(CC4(CCCCC4)OC2=O)O3)cc1	none (no result: uPA surface inh)
Cc1ccc(C(C)C)cc1S(=O)(=O)NCc1ccccn1	RORg inh 14µM, VP16 counter inconclusive
CC1(C)CC[C@]2(C)CC[C@@]3(C)C(=CCC4[C@@]5(C)CCC(O)C(C)(C)C5CC[C@@]43C)C2C1 (stereo partly drawn)	none (no result: TRPV1 ag, uPA surface inh, TRPV1 potentiator)
CCCCC#Cc1ccc2c(c1)COc1c3ccccc3nn1-2	TRPV1 ag inconclusive
Clc1ccc(Cn2c(CN3CCCC3)nc3ccccc32)cc1	RORg inh 2µM!, VP16 counter 7.1µM (no result: uPA surface inh)
O=C(N/N=C/c1ccc(F)cc1)c1ccncc1	none
Cc1ccc(NC(=O)c2ccc(N3CCCC3=O)cc2)cc1S(=O)(=O)N1CCCCC1	none (no result: RORg inh, VP16 counter)
O=C1c2c(O)cc(O)cc2O[C@H](c2ccc(O)c(O)c2)C1O (stereo partly drawn)	none (no result: TRPV1 ag, uPA surface inh, TRPV1 potentiator)
CCOC(=O)c1ccc(Nc2ncnc3ccccc23)cc1	TRPV1 ag inconclusive, RORg inh inconclusive
CCCCc1ccc(NC(=O)Nc2cccnc2)cc1	TRPV1 ag 85
O=C(CNC(=O)c1ccncc1)N/N=C/c1cc(Br)ccc1O	none
O=C1NN=C(c2ccc(Br)cc2)CC1c1ccc(Cl)cc1 (stereo not drawn)	none
O=C(CNC(=O)c1ccccc1Br)N/N=C/c1ccccc1O	RORg inh 3.2µM, VP16 counter inconclusive
CCOc1ccc(C(=O)NC(=S)Nc2ccccc2N2CCOCC2)cc1Br	RORg inh 3.2µM, VP16 counter 4.5µM
Cc1ccc(/C=N/NC(=O)c2cccs2)s1	RORg inh 11µM, VP16 counter 11µM
CCc1ccc(OCC(=O)NC(NC(=S)Nc2ccc(C)cc2C)C(Cl)(Cl)Cl)cc1 (stereo not drawn)	RORg inh 10µM, VP16 counter inconclusive
CN=c1scc(-c2ccco2)n1/N=C/c1ccc(O)c(O)c1	RORg inh 0.089µM, VP16 counter 0.71µM
Cc1ccccc1N=C1NC(=O)CS1	none
CC(NC(=S)Nc1ccc(Cl)cc1Cl)C(c1cccs1)N1CCCC1 (stereo not drawn)	TRPV1 ag inconclusive, RORg inh 11µM, VP16 counter inconclusive
Cc1cc2c(SCC(=O)NC3CCCCC3)ncnc2s1	VP16 counter inconclusive
COc1ccc(CNC(=S)Nc2ccccc2C)cc1	RORg inh 18µM, VP16 counter 10µM
COc1ccc(Cl)cc1NC(=S)NCCO	TRPV1 potentiator inconclusive
C[C@H](NC(=O)c1nc[nH]c1C(=O)NCCCCCNC(=O)OC(C)(C)C)C(=O)OC(C)(C)C	none
COc1ccc(NC(=S)NCCC2=CCCCC2)cc1OC	RORg inh 2.51µM, VP16 counter 12.6µM
COc1ccc(N(CC(=O)N2CCOCC2)S(C)(=O)=O)cc1	none
CC(=O)NC(c1cccs1)c1cc(Cl)c2ccccc2c1O (stereo not drawn)	none (no result: RORg inh, VP16 counter)
O=C(CSc1nnc2ccccn12)c1ccc2c(c1)OCCO2	RORg inh 12.6µM, VP16 counter inconclusive
CCNC(=S)NNC(=O)C1CCCCC1	RORg inh 13µM, VP16 counter inconclusive
COCCSc1nnc(NC(=O)CSCc2ccccc2)s1	RORg inh 7.94µM, VP16 counter inconclusive
C=CCOc1ccc(CNn2cn[nH]c2=S)cc1OCC	RORg inh 11.2µM (no result: uPA surface inh)
CC(C)(C)c1ccc(C(=O)NC(=S)Nc2ccc(N3CCOCC3)cc2)cc1	RORg inh 4.5µM, VP16 counter 7.1µM
Cc1[nH]c2ccc(Br)cc2c(=S)c1C/C=C/Cl	RORg inh 7.9µM
Cc1oc(-c2cccc(F)c2)nc1CN1CCCCC1CCc1ccccn1 (stereo not drawn)	none
COc1ccc(/C=N/NC(=O)CC(=O)N/N=C/c2ccc(OC)cc2)cc1	none
Clc1ccc(-c2nnc(NC3=NCCCCC3)o2)cc1	RORg inh 6.3µM, VP16 counter 8.9µM
Cc1cc(C)nc(Nc2cccc(C(F)(F)F)c2)n1	none
O=C(NC(=S)NC(CO)Cc1ccccc1)c1ccc(F)cc1 (stereo not drawn)	RORg inh 11.2µM, VP16 counter inconclusive
CC(C)(c1cc(Br)c(OCC(Br)CBr)c(Br)c1)c1cc(Br)c(OCC(Br)CBr)c(Br)c1 (stereo not drawn)	none (no result: TRPV1 ag, uPA surface inh, TRPV1 potentiator)
CN(C)c1nc(C(=O)O)nc(N2CCOCC2)n1	none
CCOC(=O)c1ccc(NC(=O)c2nc[nH]c2C(=O)NCCNC(=O)c2[nH]cnc2C(=O)Nc2ccc(C(=O)OCC)cc2)cc1	none (no result: TRPV1 ag, RORg inh, VP16 counter, TRPV1 potentiator)
O=C1CCN(S(=O)(=O)c2ccccc2)CCN1CCOCc1ccc(Cl)cc1	RORg inh inconclusive
CNc1c(NS(=O)(=O)c2ccc(OC)c(Cl)c2)c(=O)oc2ccccc12	none
CCOc1ccccc1C(=O)Nc1cccc2cccnc12	none
OC(c1ccccc1)(c1ccccc1)C1CCN(C(=S)NC2CCCC2)CC1	RORg inh 20µM
C=CCC1(O)C=CCC2C3C4C(OC(C)(C)C)C2C1C34 (stereo not drawn)	none (no result: TRPV1 ag, uPA surface inh, TRPV1 potentiator)
O=C(NC(=S)N1CCCCC1)c1cccs1	RORg inh 0.79µM, VP16 counter 1.3µM
Cc1cccc(-n2cc(-c3ccccc3)c3c(NN4CCOCC4)ncnc32)c1	RORg inh 6.3µM, VP16 counter inconclusive
COc1ccc(-c2nnc(SCC(=O)c3ccc(O)cc3O)o2)cc1	RORg inh 5.6µM, VP16 counter inconclusive
Cc1ccc(O)c(/C=N/NC(=O)CN2CCCC2)c1	uPA surface inh inconclusive, RORg inh 13µM, VP16 counter inconclusive
CCOc1ccc(S(=O)(=O)Nc2ccc(F)cc2)c(C)c1C	RORg inh inconclusive, VP16 counter 17.8µM (no result: uPA surface inh)
C[C@H](C(=O)OCO/N=[N+](\[O-])N1CCCC1)c1cccc2ccccc12	none (no result: TRPV1 ag, uPA surface inh, TRPV1 potentiator)
